Experimental data reported in PubChem BioAssay AID1626 (SRMLSC, 2009).
The campaign covered roughly 220,000 compounds. About 2,000 (0.91%) were called active. Another 2% or so got no clear call; they are omitted. These entries were drawn from the full list. Entries with a potency or affinity are not part of this list. Unmarked numbers belong to inactive results. Cut-off read from the data, not from the text of the source: inconclusive = inhibition above about 80% without an active follow-up result; inactive = below that; test concentration not stated here.

Experiment: M. tuberculosis H37Rv growth inhibitors, H37Rv strain (AID 1626);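 note: bacteria incubated seven days before Alamar blue readout; 0% = bacteria only wells and 100% = bacteria with antibiotic wells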
Conditions: active compounds read high, concentration not given here
`COCCCNC(=O)c1ccc(N2CCOCC2)c(NS(=O)(=O)c2ccc(OC)cc2)c1` showed an inhibition of -10.8%.
For `Cc1ccc(SC[C@H](c2ccccc2)N2CCN(CCc3ccccc3)CCC2=O)cc1`, the inhibition was 0.98%.
With `COC(=O)C(C(=O)OC)c1ccc(N)cc1` the inhibition was 79.1%.
Work on `N/C(=N/OC(=O)c1ccccc1Cl)c1nonc1N` yielded an inhibition of -5.25%.
Work on `N=C(N)CCCOc1ccccc1-c1ccccc1` yielded an inhibition of 4.47%.
In the case of `O=C(CN1C(=O)c2ccccc2C1=O)Nc1ccc(N2CCOCC2)cc1`, the inhibition was 1.44%.
Compound `O=C(NCCN1CCOCC1)c1ccc2c(c1)N(Cc1cccc(F)c1)C(=O)c1ccccc1S2` has an inhibition of 2.5%.
`Cc1cc(Nc2c(C)n(C)n(-c3ccccc3)c2=O)n2c(nc3cc(F)c(F)cc32)c1C#N` gave an inhibition of -5.9%.
With `Cc1cc(Cl)n2c(nc3ccccc32)c1C#N` the inhibition was -11.2%.
`COC(=O)c1[nH]c2ccc(Br)cc2c1NC(=O)C(C)N1CCN(C2CCCCC2)CC1` (stereo not drawn) showed an inhibition of -3.42%.
For `CN(C(=O)COC(=O)c1c2c(nc3ccccc13)/C(=C/c1cccc([N+](=O)[O-])c1)CCC2)C1CCS(=O)(=O)C1` (stereo not drawn), the inhibition was 78.5%.
Work on `CC1CCc2nc3ccccc3c(C(=O)OCC(=O)NC3CCS(=O)(=O)C3)c2C1` (stereo not drawn) yielded an inhibition of -5%.
`Cc1nn(C)c(C(=O)Nc2ccn(Cc3ccccc3F)n2)c1[N+](=O)[O-]` gave an inhibition of -2.14%.
`O=[N+]([O-])c1ccc(NCCCO)c(S(=O)(=O)N2CCOCC2)c1` showed an inhibition of -3.72%.
`COc1ccc2c(c1)c1ccccc1n2C` gave an inhibition of -6.03%.
Work on `COc1ccc2c(c1)sc(=N)n2CC(=O)Nc1cc(C)cc(C)c1` yielded an inhibition of 3.49%.
With `O=C(O)COc1ccccc1Cc1ccccc1` the inhibition was -9.69%.
`O=C(COc1ccc(F)cc1)N1c2ccccc2CCc2ccccc21` gave an inhibition of 6.06%.
In the case of `O=C(CCC1CCCN(c2ncccn2)C1)N1CCN(c2ccccn2)CC1` (stereo not drawn), the inhibition was 0.77%.
In the case of `N#C/C(=C\c1ccco1)c1nc2ccccc2s1`, the inhibition was 4.85%.
`N#C/C(=C/c1ccncc1)c1nc2ccccc2s1` showed an inhibition of 4.82%.
Work on `Cc1ccc(OCC(=O)n2nc(C)cc2C)c(C)c1` yielded an inhibition of 10%.
Work on `COc1ccc(N2C(=O)CC(N3CCC(c4nc5ccccc5[nH]4)CC3)C2=O)cc1` (stereo not drawn) yielded an inhibition of -1.11%.
`O=C(CN1C(=O)NC2(CCCCCCC2)C1=O)N1CCc2ccccc2C1` showed an inhibition of -9.98%.
`O=C(CSc1nc2ccccc2s1)Nc1ccc2c(c1)OCO2` showed an inhibition of 76.4%.
`CCOc1ccc2nc(SCC(=O)NC(=O)C(C)C)sc2c1` showed an inhibition of 3.81%.
Work on `CSc1nsc(SCC(=O)Nc2cccc(C(C)=O)c2)n1` yielded an inhibition of -15.7%.
`CCn1nnnc1SCC(=O)Nc1nc2ccc(OC)cc2s1` gave an inhibition of 1.9%.
With `CSc1nsc(SCC(=O)Nc2nc3ccccc3s2)n1` the inhibition was 52.1%.
With `CSc1nsc(SCC(=O)Nc2ccc3c(c2)OCCO3)n1` the inhibition was -14.4%.
`CSc1nsc(SCC(=O)Nc2nc3ccc(C)cc3s2)n1` gave an inhibition of 10.3%.
`COc1ccc2nc(NC(=O)CSc3nnnn3C3CCCCC3)sc2c1` showed an inhibition of 0.53%.
`O=C1c2ccccc2C(Nc2ccc(S(=O)(=O)N3CCOCC3)cc2)N1Cc1ccco1` (stereo not drawn) gave an inhibition of -2.41%.
Compound `CC(CC(=O)N1CCN(c2ccc(C(F)(F)F)cn2)CC1)n1ccnc1` (stereo not drawn) has an inhibition of 1.81%.
`O=C(Cc1ccc(-n2c(=O)c3sccc3n(CC(=O)Nc3ccccc3F)c2=O)cc1)NCc1ccco1` showed an inhibition of -10.9%.
For `COc1ccc(C(CC(=O)N2CCCC(C)C2)c2c(OC)cc(OC)c3c(-c4ccccc4)cc(=O)oc23)cc1` (stereo not drawn), the inhibition was -5.32%.
Work on `COc1cc(C(CCN2CCCC(C)C2)c2c(OC)cc(OC)c3c(-c4ccccc4)cc(=O)oc23)cc(OC)c1OC` (stereo not drawn) yielded an inhibition of 71%.
With `COc1cc(OC)c2c(-c3ccccc3)cc(=O)oc2c1C(CC(=O)N1CCOCC1)c1ccc(N(C)C)cc1` (stereo not drawn) the inhibition was -7.25%.
`COc1cc(C(CCN2CCCC2)c2c(OC)cc(OC)c3c(-c4ccccc4)cc(=O)oc23)cc(OC)c1OC` (stereo not drawn) gave an inhibition of -3.05%.
`O=C(Cc1c(Cl)cccc1Cl)Nc1cccc(S(=O)(=O)N2CCOCC2)c1` showed an inhibition of 9.23%.
`OC(COc1ccc(-c2ccccc2)cc1)CN1CCOCC1` (stereo not drawn) gave an inhibition of 8.22%.
In the case of `CCOc1ccccc1NC(=O)Cn1c(=O)oc2ccccc21`, the inhibition was 6.54%.
For `Cc1nn(-c2ccccn2)c2c1C(c1ccccc1Cl)C1=C(N2)c2ccccc2C1=O` (stereo not drawn), the inhibition was 5.6%.
Work on `Cc1nn(-c2ccccn2)c2c1C(c1c(F)cccc1Cl)C1=C(N2)c2ccccc2C1=O` (stereo not drawn) yielded an inhibition of 8.57%.
`Cc1cc(C)c(C#N)c(Oc2ccc(O)cc2)n1` gave an inhibition of 8.87%.
With `CC(=O)C1C(=O)C=C(c2cccs2)CC1c1ccccc1` (stereo not drawn) the inhibition was 2.98%.
`O=C1C=C(c2cccs2)CC(c2cccs2)C1n1cnc([N+](=O)[O-])c1` (stereo not drawn) showed an inhibition of 8.22%.
`Cc1ccc(S(N)(=O)=O)c(C)c1N1CCCC1=O` showed an inhibition of -3.84%.
Compound `COc1cc(OC)c(NC(=O)CCc2nc(-c3ccc(C)cc3)no2)cc1Cl` has an inhibition of -0.67%.
Work on `Cc1ccc(-c2noc(CCC(=O)Nc3ccc4c(c3)OCO4)n2)cc1` yielded an inhibition of 67.5%.
Work on `COc1ccc(-c2noc(CCC(=O)Nc3cccc(C)c3)n2)cc1` yielded an inhibition of 78.2%.
`COc1ccc(-c2noc(CCC(=O)Nc3cc(OC)ccc3OC)n2)cc1` gave an inhibition of 3.07%.
For `COc1ccc(CCC(=O)Nc2ccc3c(c2)OCCO3)cc1`, the inhibition was -2.09%.
In the case of `Cc1ccc(-c2noc(CCC(=O)NCCCN3CCN(c4ccc(F)cc4)CC3)n2)cc1`, the inhibition was -9.54%.
`COc1ccc(-c2noc(CCC(=O)Nc3cc(Cl)c(OC)cc3OC)n2)cc1` showed an inhibition of 14.3%.
In the case of `COc1ccc(-c2noc(CCC(=O)NCCCN3CCN(c4ccc(F)cc4)CC3)n2)cc1`, the inhibition was 8.36%.
Work on `CCOc1ccc(-c2nc(N)ncc2Oc2ccc(OC)cc2)c(O)c1` yielded an inhibition of 1.63%.
`CCOc1ccc(CN2CCN(Cc3cccc4c3OCO4)CC2CCO)cc1` (stereo not drawn) gave an inhibition of 5.32%.
